The list is not random: actives were taken first. Their share in the collection is about 7.6%.
Gal4-VP16 FLuc – counter-screen for ROR gamma inhibitors: Gal4-VP16 reporter; Potency, µM (highest dose often 53.6 µM), for inactives: top-dose activity, negative = inhibition, most hits filed as inhibitors; AID 2546; Drosophila S2 Gal4-VP16 UAS-luciferase, luminescence, 20 h; hit rate 3.5% among 310,000;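 further: Gal4-VP16 expression switched on by copper sulfate through the metallothionein promoter; potency means the concentration at half of the fitted maximal effect; on the % scale 0 is the no-effect control and ±100 the full control effect; nearly all actives have a fitted effect of over 50% in size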
p53 reactivator – restores transcriptional activity of mutant p53 | hit rate 0.063% among 320,000 | H1299 p53-A138V BP100-luciferase reporter, luminescence, 24 h | AID 504706 | Potency, µM (series often up to 92.2 µM), for inactives: top-dose activity change, positive = activation, hits mostly activators; further: potency means the concentration at half of the fitted maximal effect; % of control where 0% means no effect; nearly all actives have a fitted effect of over 45% in size
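H1299 (p53-null), stable ts p53-A138V + BP100-Luc; 1000 cells/well, Opti-MEM/10% FBS; cpd 4 pt, 1:5; 24 h, 37 deg C, 5% CO2; detection reagent 10 min RT; luminescence.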
Giardia killer – kills Giardia lamblia; Giardia lamblia trophozoite viability; activity change, % at 7.66 µM, hits read low; hit rate 0.15% among 340,000; AID 540267; in the data active means activity change below about -80%; inconclusive means between about -30% and that limit;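 further: parasites exposed to compound for two days anaerobically before the ATP read; on the % scale 0 is the no-effect control and ±100 the full control effect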
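Compounds were tested on trophozoites seeded at 100 cells/well and held 48 hrs at 37 deg C anaerobically. An ATP-based luminescent kit measured the remaining live cells.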
BRCA1 expr up – increases BRCA1 expression; MCF7-BRCA1-FFLuc reporter, luminescence, 48 h; response scale: scaled: vehicle 0%, 10 µM genistein 100%; Potency, µM (top dose mostly 46.1 µM), without a hit: top-dose activation, usual class: activators; hit rate 1.1% among 380,000; further: potency means the concentration at half of the fitted maximal effect; nearly all actives have a fitted effect of over 80% in size
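Using MCF7 cells harboring a BRCA1 firefly luciferase reporter, plated 2 h before compound pinning, the screen measured luminescence after 48 h incubation. Responses were normalized to DMSO and 10 microM genistein, then fitted for concentration-effect.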
RORg inh – blocks mouse ROR gamma transcriptional activity | Potency, µM (top dose mostly 53.6 µM), for inactives: at the top dose activity change, negative = inhibition, most hits filed as inhibitors | hit rate 5.4% among 310,000 | AID 2551 | Drosophila S2 Gal4-RORgamma UAS-luciferase reporter, 20 h | P51450; further: potency means the concentration at half of the fitted maximal effect; on the % scale 0 is the no-effect control and ±100 the full control effect; nearly all actives have a fitted effect of over 60% in size
Target sequence (P51450 whole entry, looked up, the tested form may be a part): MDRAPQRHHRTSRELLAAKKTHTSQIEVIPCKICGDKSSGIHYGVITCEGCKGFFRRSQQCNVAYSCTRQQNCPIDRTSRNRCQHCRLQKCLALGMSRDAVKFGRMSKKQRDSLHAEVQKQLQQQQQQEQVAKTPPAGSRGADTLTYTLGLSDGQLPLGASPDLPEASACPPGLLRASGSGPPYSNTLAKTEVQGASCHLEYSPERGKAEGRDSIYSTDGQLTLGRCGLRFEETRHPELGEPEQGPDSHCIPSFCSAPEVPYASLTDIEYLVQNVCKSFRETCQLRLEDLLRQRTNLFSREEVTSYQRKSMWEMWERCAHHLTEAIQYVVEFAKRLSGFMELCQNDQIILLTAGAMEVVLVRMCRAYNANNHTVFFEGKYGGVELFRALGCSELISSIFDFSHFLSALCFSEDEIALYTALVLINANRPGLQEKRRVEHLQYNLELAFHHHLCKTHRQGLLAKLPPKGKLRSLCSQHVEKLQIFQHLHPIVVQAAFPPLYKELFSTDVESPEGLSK
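Luciferase reporter read in Schneider cells carrying Gal4-RORγ (mouse) and UAS-Photinus luciferase; cells given compound 1 h before 700 uM copper sulfate induction, then incubated 20 h at ambient temperature.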
ELG1 DNA repair – ELG1-dependent DNA repair inhibition. Potency, µM (series often up to 46.1 µM), without a hit: at the top dose activity change, negative = inhibition, most hits filed as inhibitors. HEK293T ELG1-luciferase reporter, luminescence, 16 h; DNA damage induced by 5-fluorouridine. hit rate 2.3% among 330,000; further: potency means the concentration at half of the fitted maximal effect; on the % scale 0 is the no-effect control and ±100 the full control effect; nearly all actives have a fitted effect of over 55% in size
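HEK293T cells expressing luciferase-tagged ELG1 (2,000/well) received 5-Fluorouridine plus compound or DMSO for 16 hr at 37 °C. Luciferase was read by ONE-Glo luminescence after 30 min at room temperature.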
* marks the source's active call; other numbers are inactive results; ? = inconclusive; . = no result shown; [ ] = remark or other dose. Unless noted, the call rests on the fitted dose curve; in most records, active means well fitted curve in the direction sought with a large enough effect; inconclusive means small, poorly fitted or top-dose-only effect, or another doubt; inactive means no such curve, though single readings can be large; an effect the other way counts as inactive or inconclusive.

SMILES | Gal4-VP16 FLuc | p53 reactivator | Giardia killer | BRCA1 expr up | RORg inh | ELG1 DNA repair
CCn1c2ccc(C)cc2c2n[nH]c(=S)nc21 | 3.16µM* | 2.3% | 1.5 | -43.0% | -42.1%[1.91 µM] | 1.7%
NC(=O)CCCSc1nc2ccccc2[nH]1 | 23.4% | -4.7% | -11.2 | 27.8% | 2.6% | 3.6%
Cc1ccc(C23CC4CC(CC(C(=O)N5CCN(C)CC5)(C4)C2)C3)cc1 | 0.5% | 0.3% | 10.3 | -21.0% | -2.2% | 9.4%
Brc1ccccc1-c1nc(-c2ccccc2)no1 | . | ? | . | . | -11.8%[0.365 µM] | ?
CCOc1cccc(NC(=O)c2ccc(S(=O)(=O)N(C)C)cc2)c1 | 16.5% | -8.2% | -12.4 | -12.8% | 33.7% | -13.0%
Cc1ccc(NS(=O)(=O)N2CCOCC2)cc1Cl | 29.9% | ? | -10.3 | -18.4% | 0.355µM* | -0.2%
CC(C(=O)Nc1ccc2c(c1)OCCO2)c1ccc([N+](=O)[O-])cc1 (configuration not stated) | -8.8% | -2.3% | 5.5 | 6.2% | 19.0% | 29.6%
O=C(NC(=S)Nc1ccc(CN2CCOCC2)cc1)c1cc2ccccc2o1 | -11.9% | 12.0% | -14.4 | 35.4% | 10.3% | ?
Cc1cccc(C2c3[nH]c4ccccc4c3CCN2C(=O)c2nn(C)c(=O)c3ccccc23)n1 (configuration not stated) | -21.8% | -4.4% | 25.6 | -17.9% | 20.3% | ?
O=C(Nc1nc2ccccc2s1)c1ccc([N+](=O)[O-])o1 | -0.2% | ? | -99.7* | -47.1% | -23.6% | ?
COc1ccc(/C=C2\N=C(SC)NC2=O)cc1 | ? | . | 8.3 | -1.1% | 12.6µM* | .
Cc1ccc(S(=O)(=O)NCC(=O)N/N=C/c2ccc(Cl)cc2Cl)cc1 | ? | -1.4% | 5.5 | -8.6% | ? | -5.3%
Cc1ccccc1CSc1nccn1-c1ccccc1 | 12.6µM* | 0.6% | -8.5 | -13.1% | 2.51µM* | ?
O=C(NCCc1ccccc1)C(=O)N/N=C/c1ccccc1C(F)(F)F | 0.7% | 2.8% | 8.7 | 19.3% | -1.5% | 8.1%
CCc1nnc(N/N=C/c2cc(Br)c(O)cc2O)n1N | 11.2µM* | -70.3% | -17.3 | -86.0% | 10µM* | -15.8%
CC1CCC/C(=C\Nc2ccc(O)cc2)C1=O (configuration not stated) | -2.8% | 24.8% | 20.6 | ? | -2.5% | ?
CCOC(=O)c1sc2nc(COC(=O)c3c(F)cccc3F)[nH]c(=O)c2c1C | -13.5% | 0.2% | -2.3 | -0.9% | 37.5% | 18.1%
O=C(NCCCCc1ccccc1)C1CCCC1 | 17.0% | . | -20.5 | 32.6% | -20.7%[1.91 µM] | 12.3%
Cc1nc(NCc2cccnc2)c2c3c(sc2n1)CC(C)CC3 (configuration not stated) | 1.78µM* | 2.2% | 3.3 | 29.0% | 0.708µM* | ?
CNC(=S)N/N=C/c1c(C)c(C(=O)c2ccc(F)cc2)n2ccccc12 | 7.94µM* | -1.5% | 20.8 | -41.7% | 5.01µM* | -22.8%
CCC(=O)N1CCC1(C)C(=O)Nc1cccc(OC)c1 (configuration not stated) | . | . | . | 0.0% | . | .
CCCCc1n[nH]c(=S)n1Cc1ccc(C)cc1 | ? | 2.0% | -5.6 | 0.1% | 5.62µM* | 7.5%
CCOC(=O)Cn1nc(C)c(-c2ccccc2)c1N | -1.3% | 12.5% | 1.1 | 2.4% | 20.9% | 14.2%
CCOC(=O)C1=C(N)N2C(=O)C(C)SC2=C(C(=O)OCC)C1c1ccc(O)cc1 (configuration not stated) | 7.4% | 3.5% | 2.0 | 0.7% | -16.6% | ?
COc1ccc(-c2nc(-c3ccncc3)no2)c(OC)c1 | ? | 0.6% | -3.9 | 22.3% | 7.94µM* | ?
SMILES | Gal4-VP16 FLuc | p53 reactivator | Giardia killer | BRCA1 expr up | RORg inh | ELG1 DNA repair
CCn1c(CCCCc2n[nH]c(=S)n2CC)n[nH]c1=S | -26.4% | -3.6% | 1.0 | -17.0% | 5.62µM* | ?
CNC(=S)N/N=C/c1c(Cl)cccc1Cl | 6.31µM* | 4.8% | 8.8 | -2.5% | 3.16µM* | 4.4%
O=C(COc1cccc2cccnc12)N1CCc2ccccc2C1 | 8.5% | 0.0% | -7.3 | -0.1% | 17.6% | 0.2%
CC1(C(=O)Nc2cccc(C#N)c2)CCN1C(=O)C1(c2ccccc2)CC1 (configuration not stated) | . | . | . | 7.7% | . | .
CCCOc1ccccc1C1NC(=O)NC(C)=C1C(=O)OCc1ccccc1 (configuration not stated) | ? | -8.2% | 6.8 | 0.6% | 0.8% | 16.4µM*
Cc1ccc(CNC(=S)NC2CCCCC2)cc1 | 3.98µM* | 17.9% | 4.7 | 1.2% | 3.98µM* | 9.6%
CN(C(=S)NC(=O)c1ccc(Cl)cc1)C1CCCCC1 | 0.794µM* | 10.9% | 0.2 | 57.0% | 0.316µM* | ?
O=C1CC(c2ccccc2)CC2=C1C(c1ccccn1)Nc1ccccc1N2 (configuration not stated) | 0.7% | -6.3% | 25.0 | 0.2% | 21.7% | 0.1%
C=CCC(CC(O)COCCC)C(=O)NNC(=S)Nc1ccccc1 (configuration not stated) | 0.794µM* | 19.0% | ? | ? | 0.282µM* | ?
COc1cc(C(=O)NCCNC(=O)c2cnccn2)cc(OC)c1OC | -5.8% | 0.8% | 15.8 | -11.3% | 4.4% | ?
COc1ccc(-n2nnnc2SCC(=O)Nc2nnc(C)s2)cc1OC | 1.5% | -4.4% | -0.4 | 3.9% | -3.3% | 9.6%
Cc1nnc(SCCn2c(N3CCN(C)CC3)nc3c2c(=O)n(C)c(=O)n3C)s1 | -0.4% | 6.7% | -28.6 | -0.3% | 0.8% | -2.9%
Oc1c(N=NC(=S)Nc2ccccc2F)c2ccccc2n1Cc1ccccc1Cl | 6.31µM* | -0.7% | 5.2 | -38.2% | 2.24µM* | -18.6%
Cn1nc(C(C)(C)C)cc1C(=O)O | 11.7% | 1.3% | 8.3 | -10.8% | -2.2% | 5.5%

High-throughput results: PubChem, National Center for Advancing Translational Sciences (NCATS)
